PubChem BioAssay (NCATS)
Inconclusive results are not listed. The source made the active and inactive calls. Calls come from the whole dose curve; as a rule, active = well fitted curve in the direction sought with a large enough effect; inconclusive = small, poorly fitted or top-dose-only effect, or another doubt; inactive = no such curve, though single readings can be large; an effect the other way counts as inactive or inconclusive.

How the values were obtained:
[1] = target: Rap guanine nucleotide exchange factor 3 (Homo sapiens) (UniProt O95398); experiment: Confirmatory qHTS for agonist of cAMP-regulated guanine nucleotide exchange factor 3 (EPAC1) (AID 1645881);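 note: EPAC1 catalysed release of BODIPY-GDP from Rap1B seen as fluorescence loss; 100% = effect of cAMP agonist control; nearly all actives have a fitted effect of over 75% in size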
[2] = target: Rap guanine nucleotide exchange factor 4 (Homo sapiens) (UniProt Q8WZA2); experiment: Confirmatory qHTS for agonist of cAMP-regulated guanine nucleotide exchange factor 4 (EPAC2) (AID 1645884);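 note: nucleotide exchange releases bodipy-GDP from Rap1 and this lowers its fluorescence; % is set by controls: 0 for no effect and ±100 for the full control effect; nearly all actives have a fitted effect of over 65% in size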
[3] = target: Rap guanine nucleotide exchange factor 4 (Homo sapiens) (UniProt Q8WZA2); experiment: Confirmatory qHTS for antagonist of cAMP-regulated guanine nucleotide exchange factor 4 (EPAC2) (AID 1645885); note: nearly all actives have a fitted effect of over 25% in size; note: potency is the fitted concentration of half-maximal effect; for activity change, negative = inhibition: % is set by controls: 0 for no effect and ±100 for the full control effect
[4] = target: Rap guanine nucleotide exchange factor 3 (Homo sapiens) (UniProt O95398); experiment: Counterscreen qHTS for antagonist of cAMP-regulated guanine nucleotide exchange factor 3 (EPAC1) (AID 1645888);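 note: fluorescence loss as bound BODIPY-GDP is released from Rap1B; % of control where 0% means no effect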
In short: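 Rap1B-BODIPY-GDP 250 nM + GDP 50 uM; cpds 7-pt, final 9.74 nM–152 uM (activator mode) or from 7.32 nM upwards (inhibitor mode); RT; FI 480/540 nm at 5 and 30 min, then ± cAMP, reread.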

Rap guanine nucleotide exchange factor 4 (Homo sapiens), sequence (Q8WZA2 whole entry, looked up): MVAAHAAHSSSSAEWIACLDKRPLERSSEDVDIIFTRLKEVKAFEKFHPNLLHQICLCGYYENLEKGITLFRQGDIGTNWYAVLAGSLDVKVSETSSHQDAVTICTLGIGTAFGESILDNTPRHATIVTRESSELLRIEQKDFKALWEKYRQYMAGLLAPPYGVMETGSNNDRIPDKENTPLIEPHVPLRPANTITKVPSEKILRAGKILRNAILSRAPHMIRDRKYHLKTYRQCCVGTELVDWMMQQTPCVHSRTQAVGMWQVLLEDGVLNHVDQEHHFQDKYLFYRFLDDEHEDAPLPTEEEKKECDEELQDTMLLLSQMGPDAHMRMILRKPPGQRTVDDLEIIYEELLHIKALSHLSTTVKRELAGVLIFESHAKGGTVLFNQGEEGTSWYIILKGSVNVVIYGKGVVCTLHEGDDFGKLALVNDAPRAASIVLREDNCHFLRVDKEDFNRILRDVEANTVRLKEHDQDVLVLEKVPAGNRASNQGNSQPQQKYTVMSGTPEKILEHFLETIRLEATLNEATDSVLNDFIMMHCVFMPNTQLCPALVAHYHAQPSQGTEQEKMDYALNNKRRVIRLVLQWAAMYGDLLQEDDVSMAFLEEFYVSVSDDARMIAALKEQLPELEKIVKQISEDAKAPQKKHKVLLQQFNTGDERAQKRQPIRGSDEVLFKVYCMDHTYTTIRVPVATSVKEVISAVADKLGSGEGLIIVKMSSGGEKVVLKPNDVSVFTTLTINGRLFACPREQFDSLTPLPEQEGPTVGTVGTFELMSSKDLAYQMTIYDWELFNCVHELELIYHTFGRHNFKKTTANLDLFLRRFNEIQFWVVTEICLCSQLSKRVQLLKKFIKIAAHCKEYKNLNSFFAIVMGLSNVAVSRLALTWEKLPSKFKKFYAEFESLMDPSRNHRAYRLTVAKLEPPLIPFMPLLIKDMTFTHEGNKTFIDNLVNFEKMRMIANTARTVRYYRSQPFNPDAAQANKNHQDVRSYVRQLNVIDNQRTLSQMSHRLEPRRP
Rap guanine nucleotide exchange factor 3 (Homo sapiens), sequence (O95398 whole entry, looked up): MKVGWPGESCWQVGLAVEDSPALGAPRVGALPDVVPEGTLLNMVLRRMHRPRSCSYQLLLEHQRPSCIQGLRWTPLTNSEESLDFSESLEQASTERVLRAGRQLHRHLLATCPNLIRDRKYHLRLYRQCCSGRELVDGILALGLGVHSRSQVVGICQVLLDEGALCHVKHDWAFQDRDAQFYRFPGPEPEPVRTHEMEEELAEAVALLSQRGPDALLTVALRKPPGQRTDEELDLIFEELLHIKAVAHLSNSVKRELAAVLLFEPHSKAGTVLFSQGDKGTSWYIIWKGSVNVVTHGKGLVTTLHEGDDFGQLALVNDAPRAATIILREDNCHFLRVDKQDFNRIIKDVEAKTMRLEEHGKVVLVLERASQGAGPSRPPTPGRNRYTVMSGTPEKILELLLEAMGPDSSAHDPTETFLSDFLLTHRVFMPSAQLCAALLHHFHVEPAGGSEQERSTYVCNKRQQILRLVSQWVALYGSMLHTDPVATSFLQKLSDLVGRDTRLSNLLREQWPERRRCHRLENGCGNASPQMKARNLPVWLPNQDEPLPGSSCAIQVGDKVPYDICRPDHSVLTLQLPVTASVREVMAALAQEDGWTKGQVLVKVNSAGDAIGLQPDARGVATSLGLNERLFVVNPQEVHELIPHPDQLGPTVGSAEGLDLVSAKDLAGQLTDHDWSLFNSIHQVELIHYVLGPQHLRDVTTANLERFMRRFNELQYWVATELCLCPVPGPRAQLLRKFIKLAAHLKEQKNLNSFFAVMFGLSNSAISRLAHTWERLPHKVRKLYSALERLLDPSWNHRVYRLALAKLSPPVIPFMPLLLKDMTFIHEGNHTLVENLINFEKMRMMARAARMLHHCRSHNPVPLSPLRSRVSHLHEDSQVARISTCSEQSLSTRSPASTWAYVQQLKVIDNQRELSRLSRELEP

O=C1C(Cl)=C(NS(=O)(=O)c2ccc([N+](=O)[O-])cc2)C(=O)c2ccccc21
inactive: Potency [1] | activation [2] 8.93% [at 17.1 µM, percent relative to cAMP agonist control] | Potency [3] | activity change, negative = inhibition [4] 11.7% [at 30.8 µM]

Cc1cccc(C)c1NC(=O)Cn1c(=O)n(Cc2ccc(C(=O)NCc3ccco3)cc2)c(=O)c2sccc21
inactive: Potency [1] | Potency [2] | Potency [3] | Potency [4]

O=C(COC(=O)C1(c2ccc(Cl)cc2)CCCC1)NCc1ccco1
inactive: Potency [1] | Potency [2] | Potency [4]
active: Potency [3] 75.7 µM

Cc1cccc(-c2nc3c(cnn3-c3ccccc3)c(=O)n2-c2cccc(Cl)c2)c1
inactive: Potency [1] | Potency [2] | outcome [3] inactive [at 12.7 µM] | Potency [4]

CC(C)(C)C1CCc2c(sc3nc(SCC(=O)O)nc(N)c23)C1 (configuration not stated)
inactive: Potency [1] | activation [2] 8.5% [at 17.1 µM, percent relative to cAMP agonist control] | Potency [3] | activity change, negative = inhibition [4] -1.53% [at 30.8 µM]

O=C(NCCc1ccccc1)c1ccc(Cn2c(SCc3cccc(F)c3)nc3cccnc32)cc1
inactive: Potency [1] | Potency [2] | Potency [3] | Potency [4]

CCc1ccc(/C=C2\SC(=S)N(CCCC(=O)Nc3ccccc3C(=O)O)C2=O)cc1
inactive: Potency [1] | activation [2] 7.93% [at 17.1 µM, percent relative to cAMP agonist control] | Potency [3] | activity change, negative = inhibition [4] 0.611% [at 30.8 µM]

Cc1noc(C)c1COc1ccccc1C(=O)NC(C)c1ccc(Cl)cc1 (configuration not stated)
inactive: Potency [1] | Potency [2] | Potency [4]
active: Potency [3] 33.8 µM

O=C(O)c1ccn2c(C(=O)c3ccc(Cl)cc3)c(-c3ccccc3)cc2c1
inactive: Potency [1] | Potency [2] | Potency [3] | Potency [4]

Nc1ccc2c(c1)C(=O)C(=O)c1ccccc1-2
inactive: Potency [1] | Potency [2] | Potency [3] | Potency [4]

CC(C)(C)Cc1c(-c2ccccc2)nc2ccc(Cl)cn12
inactive: Potency [1] | activation [2] 9.48% [at 17.1 µM, percent relative to cAMP agonist control] | Potency [3] | activity change, negative = inhibition [4] -2.23% [at 30.8 µM]

COc1cn(-c2ccccc2)nc1C(=O)Nc1ccc(C)cc1Cl
active: Potency [3] 95.3 µM
inactive: Potency [1] | Potency [2] | Potency [4]

Cc1ccc(C(=O)c2cn(Cc3cccc(C)c3)c3nc(C)ccc3c2=O)cc1
inactive: Potency [1] | Potency [2] | Potency [3] | Potency [4]
